Source: PubChem BioAssay
Hits are enriched below; roughly 4.4% of the tested compounds scored in any of these assays.
IL1B cytotox – toxic to HUVEC cells under IL-1B stimulation. HUVEC cell count loss, Hoechst imaging, IL-1B stimulated. 94,000 tested, 0.41% active. cell count reduction, % at 2 µM;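 active = cell count reduction more than 3 SD above the screen-wide mean, cut at about 70% in these data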
IL1B NFkB inh – blocks IL-1B driven NFkB nuclear translocation in HUVEC cells; HUVEC IL-1B NFkB p65 nuclear translocation imaging; 94,000 tested, 0.43% active; AID 796; inhibition, % at 2 µM;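 active = inhibition above about 30% together with a positive call from visual inspection of the well image, limit read from the data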;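 note: nuclear over cytoplasmic p65 intensity ratio measured by imaging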
Cav3 T inh – inhibitors of human Cav3.2 T-type calcium channel; O95180; Cav3.2-expressing cells, Fluo-4 calcium fluorescence FDSS; hits give low values; B-score at 10 µM; 100,000 tested, 4% active; AID 449739;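 active = single-dose well whose peak fluorescence ratio is a statistical outlier from its plate by either plate-standardised score or position-corrected B-score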
Target sequence (O95180 whole entry, looked up): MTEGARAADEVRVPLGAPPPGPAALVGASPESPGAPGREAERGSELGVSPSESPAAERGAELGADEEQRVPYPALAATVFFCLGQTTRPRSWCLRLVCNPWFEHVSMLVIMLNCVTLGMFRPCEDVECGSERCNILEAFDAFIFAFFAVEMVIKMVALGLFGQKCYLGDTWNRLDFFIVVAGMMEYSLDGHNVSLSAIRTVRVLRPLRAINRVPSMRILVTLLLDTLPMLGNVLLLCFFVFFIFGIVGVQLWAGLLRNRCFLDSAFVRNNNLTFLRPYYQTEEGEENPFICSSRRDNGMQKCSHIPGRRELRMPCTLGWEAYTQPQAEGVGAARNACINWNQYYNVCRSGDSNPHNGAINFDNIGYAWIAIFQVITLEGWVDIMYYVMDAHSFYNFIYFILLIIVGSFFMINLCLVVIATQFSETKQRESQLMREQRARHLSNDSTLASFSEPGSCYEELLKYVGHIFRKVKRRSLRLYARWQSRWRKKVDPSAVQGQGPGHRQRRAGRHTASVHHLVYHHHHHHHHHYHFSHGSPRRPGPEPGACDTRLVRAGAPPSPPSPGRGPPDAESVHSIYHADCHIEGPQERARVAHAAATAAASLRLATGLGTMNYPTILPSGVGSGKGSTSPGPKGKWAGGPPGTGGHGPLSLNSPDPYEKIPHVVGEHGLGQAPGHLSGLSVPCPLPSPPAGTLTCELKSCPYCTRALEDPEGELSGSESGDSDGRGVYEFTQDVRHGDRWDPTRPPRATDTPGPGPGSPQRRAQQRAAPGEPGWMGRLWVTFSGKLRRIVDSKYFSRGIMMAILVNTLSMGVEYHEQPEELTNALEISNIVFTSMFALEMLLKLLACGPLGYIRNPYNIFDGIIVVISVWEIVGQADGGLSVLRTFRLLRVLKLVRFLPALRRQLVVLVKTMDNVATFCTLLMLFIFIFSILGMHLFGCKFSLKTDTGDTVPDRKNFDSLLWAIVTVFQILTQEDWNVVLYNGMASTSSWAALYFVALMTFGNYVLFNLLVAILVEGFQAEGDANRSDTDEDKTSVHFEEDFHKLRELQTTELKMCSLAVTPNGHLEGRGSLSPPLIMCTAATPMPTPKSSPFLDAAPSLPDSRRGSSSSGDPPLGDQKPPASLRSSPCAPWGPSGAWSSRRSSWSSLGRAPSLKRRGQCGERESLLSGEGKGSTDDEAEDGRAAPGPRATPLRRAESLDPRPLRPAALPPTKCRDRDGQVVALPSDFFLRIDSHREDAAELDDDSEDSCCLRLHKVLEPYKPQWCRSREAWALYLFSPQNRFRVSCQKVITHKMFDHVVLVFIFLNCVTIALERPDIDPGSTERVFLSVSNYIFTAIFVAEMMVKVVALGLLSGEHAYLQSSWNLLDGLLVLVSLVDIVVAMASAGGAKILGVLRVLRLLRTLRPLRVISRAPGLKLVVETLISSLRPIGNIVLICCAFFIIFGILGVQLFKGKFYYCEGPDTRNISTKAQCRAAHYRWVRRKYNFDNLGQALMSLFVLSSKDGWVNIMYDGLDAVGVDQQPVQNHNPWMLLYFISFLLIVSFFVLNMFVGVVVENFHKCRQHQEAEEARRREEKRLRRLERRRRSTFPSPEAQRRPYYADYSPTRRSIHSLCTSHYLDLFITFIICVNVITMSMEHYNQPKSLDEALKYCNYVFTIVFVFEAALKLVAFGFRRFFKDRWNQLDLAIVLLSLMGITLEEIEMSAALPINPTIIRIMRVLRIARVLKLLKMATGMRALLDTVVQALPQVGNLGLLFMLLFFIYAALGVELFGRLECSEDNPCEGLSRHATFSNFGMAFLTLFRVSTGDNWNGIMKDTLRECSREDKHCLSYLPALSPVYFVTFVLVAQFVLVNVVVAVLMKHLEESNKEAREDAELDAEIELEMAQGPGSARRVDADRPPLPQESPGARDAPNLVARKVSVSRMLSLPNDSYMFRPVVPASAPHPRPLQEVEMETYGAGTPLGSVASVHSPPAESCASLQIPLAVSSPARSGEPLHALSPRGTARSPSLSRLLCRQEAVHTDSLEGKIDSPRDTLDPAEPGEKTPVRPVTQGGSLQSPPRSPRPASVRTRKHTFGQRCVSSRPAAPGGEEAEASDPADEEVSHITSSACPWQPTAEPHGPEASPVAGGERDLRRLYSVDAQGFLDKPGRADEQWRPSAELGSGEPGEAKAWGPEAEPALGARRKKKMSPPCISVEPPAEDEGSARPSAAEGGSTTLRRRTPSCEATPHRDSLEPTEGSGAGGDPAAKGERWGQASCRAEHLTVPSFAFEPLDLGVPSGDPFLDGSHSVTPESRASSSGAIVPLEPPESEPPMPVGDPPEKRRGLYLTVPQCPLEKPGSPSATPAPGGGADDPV
NFkB transloc pot – enhances IL-1B driven NFkB nuclear translocation; HUVEC IL-1B NFkB p65 nuclear translocation imaging; 94,000 tested, 0.3% active; activation, % at 2 µM;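 active = activation above 40%, about the mean plus 3 SD, also judged a hit on visual image review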;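 note: percent activation is computed from the nuclear over cytoplasmic p65 intensity ratio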
Each line names hits and unclear results; the compound was inactive in the other large screens.

COc1ccc(S(=O)(=O)N2CCN(CC(=O)Nc3ccc(C)c(F)c3)CC2)cc1	Cav3 T inh -4.2
N#CC(/C(=N/S(=O)(=O)c1cccs1)c1ccccc1)c1nc2ccccc2[nH]1 (stereo not drawn)	none (no result: Cav3 T inh)
CC(C)c1ccc(S(=O)(=O)N2CCN(CC(=O)Nc3ccc4c(c3)OCO4)CC2)cc1	Cav3 T inh -6.92 (no result: IL1B cytotox, IL1B NFkB inh, NFkB transloc pot)
CC1=C(C(=O)Nc2ccccc2F)C(c2ccsc2)C2=C(CC(c3ccccc3)CC2=O)N1 (stereo not drawn)	Cav3 T inh -6.5
CCCC(=O)Nc1ccc(Cl)c(NC(=O)c2cccnc2Cl)c1	none
O=S(=O)(/N=C(/Nc1cccc2ccccc12)c1ccccc1)c1cccs1	Cav3 T inh -4.6
Cc1ccc(Nc2nc(N)nc(CN3CCc4ccccc4C3)n2)cc1	none
O=C(CSc1nc2ccccc2c(=O)n1NC(=O)Cc1ccccc1)NCCc1ccccc1	none
CCCCC(=O)N(Cc1ccc(-c2ccccc2-c2nn[nH]n2)cc1)[C@H](C(=O)O)C(C)C	none (no result: IL1B cytotox, IL1B NFkB inh, NFkB transloc pot)
N#CCCn1nc(-c2ccccc2)cc1-n1c(C(F)(F)F)nc2ccccc21	Cav3 T inh -3.4
Cc1ccc(S(=O)(=O)C(C#N)c2nc3ccccc3nc2N2CCCC2)cc1 (stereo not drawn)	none
O=C(Nc1cccc(NC(=O)c2ccc(-c3ccc(Br)cc3)o2)c1)c1ccccc1	Cav3 T inh -6.1
Cc1ccc(S(=O)(=O)C(C#N)c2nc3ccccc3nc2N2CC(C)OC(C)C2)cc1C (stereo not drawn)	Cav3 T inh -4.2
Cc1[nH]n2c(=O)c3c(nc2c1-c1ccc(Cl)cc1)CCC3	none (no result: IL1B cytotox, IL1B NFkB inh, NFkB transloc pot)
Cn1c(SCC(=O)Nc2nc3c(s2)CCCC3)nnc1-c1ccccc1	Cav3 T inh -6.05
CC(C)(C)c1ccc(C2(C)NC(=O)N(CC(=O)Nc3ccc4c(c3)OCO4)C2=O)cc1 (stereo not drawn)	Cav3 T inh -5.6
CN(C)Cc1ccc(-c2nc3cccc4c3n2CCNC4=O)cc1	none (no result: IL1B cytotox, IL1B NFkB inh, NFkB transloc pot)
Cc1ccc(-c2nnn(CC(=O)NC3CC4CCC3C4)n2)cc1 (stereo not drawn)	none
O=C(NCc1ccccc1)C(c1ccc(F)cc1)N(Cc1ccc2c(c1)OCO2)C(=O)Cn1nnc(-c2cccs2)n1 (stereo not drawn)	Cav3 T inh -5.1
O=C(CSc1ncn(-c2ccccc2)n1)Nc1nc2ccccc2s1	none
COc1cccc(-n2nc3c(-n4ncc(C#N)c4N)nnc(C)c3c2C)c1	IL1B NFkB inh 45.8
O=C(O)c1ccccc1C1=Nc2ccc(O)cc2Oc2cc(O)ccc21	Cav3 T inh -9.2
CN(C)C(CNC(=O)c1cccnc1Sc1ccccc1)c1ccco1 (stereo not drawn)	none
Cc1cc(C(=O)Nc2c(C)n(C)n(-c3ccccc3)c2=O)c2ccccc2n1	none
O=C(NC1CCCCC1)C1CC=CCC1C(=O)OCC(Cl)=C(Cl)Cl (stereo not drawn)	Cav3 T inh -7.5
Cc1cc(C)c(S(=O)(=O)N2CCOC2CNC(=O)C(=O)NCCc2c[nH]c3ccccc23)c(C)c1 (stereo not drawn)	none (no result: IL1B cytotox, IL1B NFkB inh, NFkB transloc pot)
CCn1c(CNc2ccc(Cl)cc2)nnc1SCc1ccccc1	Cav3 T inh -8.5
CC1CCCN(c2nc3ccccc3nc2C(C#N)S(=O)(=O)c2cccs2)C1 (stereo not drawn)	Cav3 T inh -5.9
O=[N+]([O-])c1cccc(Cl)c1NCCNS(=O)(=O)c1ccccc1	none
CCOC(=O)C1=C(CSc2nc(CC)c(C)cc2C#N)OC(N)=C(C#N)C1c1ccc(OC)cc1 (stereo not drawn)	Cav3 T inh -8.4
CC(C)(C)OC(=O)NCCc1nnc(SCc2ccc(Cl)cc2)o1	none
CCC(=O)OCc1c(C(F)(F)F)nn(C)c1Sc1ccc(F)cc1	Cav3 T inh -7.5
CCOC(=O)C1=C(CSc2nc(-c3ccncc3)ccc2C#N)OC(N)=C(C#N)C1c1cccnc1 (stereo not drawn)	Cav3 T inh -5 (no result: IL1B cytotox, IL1B NFkB inh, NFkB transloc pot)
O=C(NCCc1c[nH]c2ccccc12)C(=O)NCC1OCCN1S(=O)(=O)c1ccc(Cl)cc1 (stereo not drawn)	Cav3 T inh -7.1 (no result: IL1B cytotox, IL1B NFkB inh, NFkB transloc pot)
Clc1ccccc1-c1nnc2sc(CCc3ccccc3)nn12	none
O=C(CSc1nnc(Cn2nnc(-c3ccccc3)n2)n1-c1ccccc1)Nc1ccc(F)cc1	IL1B cytotox 90, IL1B NFkB inh 99
COc1ccc2c(c1)c(=O)oc1cc(OCC(=O)N3CCc4ccccc4C3)ccc12	none
O=C(CSc1nc(Cc2ccccc2)nc2ccccc12)Nc1nc2c(s1)CCCC2	Cav3 T inh -4.75 (no result: IL1B cytotox, IL1B NFkB inh, NFkB transloc pot)
Cc1nn(Cc2ccc(Cl)cc2Cl)c(C)c1NC(=O)c1nn(C)cc1Cl	none
Cc1ccc(CNC(=O)C(=O)NCC2CCCO2)cc1 (stereo not drawn)	none
Cc1ccc(S(=O)(=O)N/N=C/c2cccn2-c2ccc(Cl)cc2)cc1	Cav3 T inh -4.33
O=C(CSc1nc(-c2ccco2)cc(C(F)(F)F)n1)N1CCN(c2cccc(Cl)c2)CC1	none
N/C(=N\OC(=O)C1CCCCC1)c1ccccn1	none
CCOC(=O)CSc1nnc(Cc2ccccc2)n1CC1CCCO1 (stereo not drawn)	NFkB transloc pot 52
O=C(Nc1ccn(-c2ccccc2)n1)c1ccc(S(=O)(=O)N2CCCCCC2)cc1	Cav3 T inh -1.9
Cc1nc2ccccc2n2c(O)c(CC(=O)O)cc12	Cav3 T inh -6.3 (no result: IL1B cytotox, IL1B NFkB inh, NFkB transloc pot)
CCOC(=O)c1cc(-c2ccccc2)n(CCC(=O)O)c1C	none
O=c1c(-c2nc3ccccc3s2)cccn1Cc1ccc(Cl)c(Cl)c1	none (no result: Cav3 T inh)
CCOC(=O)CSc1nnc(CNc2ccc(Cl)cc2)n1Cc1ccccc1	none
Cc1cc(C)n(-c2nnc(C)n2/N=C/c2ccccc2OCc2ccccc2Cl)n1	Cav3 T inh -5.6
Cc1ccc(C(=O)N2CCCC(c3nc4c(nnn4Cc4ccccc4)c(=O)[nH]3)C2)cc1 (stereo not drawn)	none
CCCC1=C(C(=O)OCC)C(c2cc(Cl)cc(OC)c2OCC(=O)OCC)NC(=O)N1 (stereo not drawn)	Cav3 T inh -5.2
CCCCS(=O)(=O)c1sc2nc3c(cc2c1N)CCCC3	none
C[C@@H](C(=O)N1CCN(C(=O)OC(C)(C)C)CC1)n1cc(CCC(=O)O)nn1	none (no result: IL1B cytotox, IL1B NFkB inh, NFkB transloc pot)
Cc1ccc(C)c(N(CC(=O)NCc2ccc3c(c2)OCO3)C(=O)CCC(=O)Nc2ccccn2)c1	none (no result: Cav3 T inh)
CS(=O)(=O)c1ccc(CNC(=O)C2(C(F)(F)F)C/C(=C/CCO)CCCO2)cc1 (stereo not drawn)	none (no result: IL1B cytotox, IL1B NFkB inh, NFkB transloc pot)
CC1CCCCN1S(=O)(=O)c1ccc(C(=O)Nc2nnc(-c3ccccc3Cl)o2)cc1 (stereo not drawn)	none (no result: Cav3 T inh)
O=C(CSc1nc2cc(Cl)ccc2o1)c1cccs1	none (no result: IL1B cytotox, IL1B NFkB inh, NFkB transloc pot)
Cc1ccc(C(=O)Nc2nc3nc(-c4ccccc4)cc(=O)n3[nH]2)cc1	none
N#Cc1c(NC(=O)CSc2nnc(-c3ccccc3O)n2-c2ccccc2)sc2c1CCCC2	Cav3 T inh -4.8
O=C(Nc1ccccc1)c1cccc(N2C(=O)CCC2=O)c1	none (no result: Cav3 T inh)
COc1ccccc1NC(=O)CN1CCN(CC(=O)Nc2ccc(Cl)c(C(F)(F)F)c2)CC1	Cav3 T inh -10.9
O=C(NCc1ccc(Cl)cc1)C(=O)NCC1OCCN1S(=O)(=O)c1ccc2c(c1)OCCO2 (stereo not drawn)	Cav3 T inh -5.1 (no result: IL1B cytotox, IL1B NFkB inh, NFkB transloc pot)
O=C(CN1CCN(c2ccccn2)CC1)Nc1ccccc1	NFkB transloc pot 40.5
CCOC(=O)/C=C1\SCC(=O)N1CC(=O)Nc1ccc(C(C)C)cc1	Cav3 T inh -3.8
C=C1CCN([C@@H](Cc2ccccc2)C(=O)NCCCc2ccccc2)S(=O)(=O)c2ccccc21	Cav3 T inh -4.5 (no result: IL1B cytotox, IL1B NFkB inh, NFkB transloc pot)
COc1cccc(N/C=C(\C#N)c2ccc(OCCCF)cc2)c1	none
CCOC(=O)COc1c(OC)cc(Cl)cc1C1NC(=O)NC(C)=C1C(C)=O (stereo not drawn)	none
O=C1CCN2C=Nc3cccc4ccc1c2c34	Cav3 T inh -8.51
COc1ccc(S(=O)(=O)N2CCCN(CCC(=O)Nc3cccc(C(F)(F)F)c3)CC2)cc1	Cav3 T inh -4.59
